# Screening data as filed in PubChem BioAssay.
# Sampled rows, rich in hits. Any-hit rate of the full collection: about 20%.
# CHX counter = Cycloheximide Counterscreen for Small Molecule Inhibitors of Shiga Toxin; cell reporter, cycloheximide protein synthesis inhibition counterscreen; max response, %; hit rate 12% among 300,000; in the data active = max response mostly above about 13%, no sharp cut-off; inactive = mostly below about 14%; note: read at 38.3 µM for the half of the compounds with a filed dose; 0% is about no effect
# Shiga inhibitor = A qHTS for Small Molecule Inhibitors of Shiga Toxin | AID 2315, 2010 | inhibition, % at 38.7 µM | hit rate 9.2% among 290,000 | Vero cells, Shiga toxin protein synthesis inhibition reporter; in the data active = inhibition mostly above about 28%, no sharp cut-off; inactive = mostly below about 43%; note: 0% is about no effect
# Pf growth 96h = Primary qHTS for delayed death inhibitors of the malarial parasite plastid, 96 hour incubation | P. falciparum luciferase reporter growth, 96 h | Potency, µM (highest dose often 28.7 µM), without a hit: at the top dose activity change, negative = inhibition, actives largely listed as inhibitors | hit rate 6.9% among 320,000 | AID 504834, 2011; note: potency is the fitted concentration of half-maximal effect; % is set by controls: 0 for no effect and ±100 for the full control effect
#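 Readout is luminescence from an integrated firefly luciferase in P. falciparum. Red cells, 2% hematocrit and 0.05% parasitemia final, were cultured with compound through two parasite generations (96 hours) at 37 C, 5% CO2.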
# HCMV antiviral = qHTS Assay for inhibitors of the human cytomegalovirus (HCMV); hit rate 4.5% among 410,000; activity change, negative = inhibition, % at 57.5 µM; HFF cells, HCMV-luciferase reporter, 72 h; hits give low values; in the data active = activity change below about -60%; inconclusive = no clear call, values can overlap the other calls; inactive = above about -39%; note: % is set by controls: 0 for no effect and ±100 for the full control effect
#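 Compounds were evaluated in HFFs infected with an HCMV luciferase reporter virus (MOI 1 PFU/cell). Luciferase in lysates collected 72 h post infection served as the replication measure.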
# Pf growth 48h = Primary qHTS for delayed death inhibitors of the malarial parasite plastid, 48 hour incubation. hit rate 5.9% among 310,000. P. falciparum luciferase growth in erythrocytes, 48 h. Potency, µM (titrated, usually from 28.7 µM), for the others: at the highest dose activity change, negative = inhibition, usual class: inhibitors; note: potency is the fitted concentration of half-maximal effect; % is set by controls: 0 for no effect and ±100 for the full control effect
#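 Luciferase-expressing parasites in RBCs, 2% Hct / 0.1% parasitemia final; RPMI 1640 + 0.5% Albumax; 37 C, 5% CO2, one generation; luminescence read-out, lower signal = inhibition.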
# The depositor's hits bear a star; u = inconclusive; x = no result shown; ! = not confirmed by another sample; [ ] = another dose, or the depositor's remark. Unless noted, calls come from the whole dose curve; as a rule, active = well fitted inhibition curve with a large enough effect; inconclusive = small, poorly fitted or top-dose-only effect, or another doubt; inactive = no such curve, though single readings can be large or run the other way.
SMILES,CHX counter,Shiga inhibitor,Pf growth 96h,HCMV antiviral,Pf growth 48h
CCC(=O)N1CCN(c2ccc(Cl)cc2NC(=O)c2ccc([N+](=O)[O-])o2)CC1,10,-10,10µM*,u,u
CCn1cc(Cl)c(C(=O)Nc2ccccc2C(N)=O)n1,29*,20,13µM*,43,83%
COCCCn1c(SCC(=O)NC2CCS(=O)(=O)C2)nnc1-c1ccc(Cl)cc1 (centres undefined),x,x,23%,36,13%
CCOc1c(Cl)cc(CNC(C)C(O)c2ccccc2)cc1OC (centres undefined),1,-5,22%,u,1.5µM*
COc1ccc(NC(=O)COC(=O)c2cc(OC)c(OC)cc2NC(=O)c2ccco2)cc1OC,7,5,6%,-66*,x
COc1cc(/C=N/Nc2nc(=O)[nH]nc2C)cc(OC)c1O,27*,94*,u,-38,u
CCn1c(Cc2cccn2C)nnc1SCC(=O)c1ccc(C)cc1,35*,129*,15µM*,30,13µM*
N#Cc1ccc(/C=N/NC(=O)c2cccc(S(=O)(=O)N3CCOCC3)c2)cc1,8,-7,-2%,11,1%
COC(=O)c1ccc(NC(=O)CSc2ccccc2)cc1,31*,64*,70%,47,60%
c1ccc(-c2noc(-c3ccno3)n2)nc1,31*,48*,13%,-15,34%
COc1ccc(CCNC(=O)Cn2cccc2C(=O)c2ccccc2)c(OC)c1,1,-2,159%,-96*,-3%
O=C(O)C1NCCN(C(=O)c2ccc3c(ccc4ccccc43)c2)C1C(=O)O (centres undefined),-6,-3,x,x,x
O=C(NCCCN1CCOCC1)c1onc(CSc2ccccn2)c1C(=O)NCCCN1CCOCC1,x,x,x,-37,x
Cc1ccc(CCNS(=O)(=O)c2ccc3c(c2)CCN3C(=O)CCC(=O)O)cc1,x,x,x,22,x
CC(C)(CO)NC(=O)C(Cc1ccccc1)N1C(=O)c2ccccc2C1=O (centres undefined),-1,-2,u,-20,16%
O=C(Nc1cccc(OCC(=O)N2CCOCC2)c1)c1cccc(Cl)c1,-1,-4,9%,2,61%
COC(=O)C[C@@H]1CC[C@H](NC(=O)Cc2ccccn2)[C@@H](CO)O1,x,x,x,9,x
CNC(=S)N(Cc1ccco1)Cc1cc2cc(OC)ccc2[nH]c1=O,-4,-3,293%,105,2.6µM*
COc1ccc(S(=O)(=O)N2CCN(C(=O)c3cc4c(s3)CCC4)CC2)cc1,x,x,x,-78*,x
O=C(Nc1ccc(Cl)cn1)c1cccc(OCc2ccccc2)c1,22*,48*,131%,44,9%
C(=C\c1nc(-c2ccccc2)no1)/c1ccccc1,30*,48*,u,56,290%
Cc1cc(C)cc(NC(=O)CSc2nc3ccccc3nc2N2CCCC2)c1,-4,10,u,2,2%
CCOc1ccc(NC(=O)c2ccccc2NC(=O)CN2CCCCCC2)cc1,x,x,3%,-22,u
CN(C)CCCNC(=O)C(=O)Nc1ccc2c(c1)N(S(=O)(=O)c1cccs1)CCC2,x,x,u,u,9.3µM*
CCCCOC(=O)c1cccc(NC(=O)/C=C/c2ccccc2Cl)c1,x,x,x,-95*,x
SMILES,CHX counter,Shiga inhibitor,Pf growth 96h,HCMV antiviral,Pf growth 48h
CCOC(=O)c1c(C)n(C)c2ccc(O)c(CN3CCN(C)CC3)c12,-6,34,0%[5.75 µM],2,1%
N#Cc1nc(COc2ccccc2F)oc1NCc1ccc(F)cc1,35*,64*,12%,-31,x
FC(F)(F)c1ccccc1NC(=S)Nc1ccccc1,-2,-6,1.5µM*,u,7%
CCC(=O)Nc1cccc(NC(=O)c2cccc([N+](=O)[O-])c2)c1,12,5,61%,22,28%
Nc1cc(N2CCNCC2)c([N+](=O)[O-])cc1Cl,-1,-7,32%,-32,-3%
O=C(C1=C[C@@H](c2csc3ccccc23)C[C@@H](OCc2ccc(CO)cc2)O1)N1CCOCC1,11*,-7,u,-4,u
CC(=O)NCC1COc2ccccc2O1 (centres undefined),0,24,0%,2,8%
COc1ccc(NC(=O)c2cc(C3CC3)on2)c(OC)c1,33*,47*,0%,92,94%
COCCn1c(-c2ccccc2)nc2oc3ccccc3c(=O)c2c1=O,-2,11,-28%,-2,-6%
CN(C)c1ccc(/C=N/c2cc(-c3ccccc3)nn2-c2ccccc2)cc1,39*,57*,91%,70,x
COc1ccc(CNc2nccs2)cc1OC,-2,45,12µM*,8,41%
Cc1cccc(NC(=O)CN2C(=O)CCn3nc(-c4cccn4C)cc32)c1C,x,x,x,13,x
CCOC(=O)CNC(=O)N1CCCC(C(=O)c2cc(C)c(OC)c(C)c2)C1 (centres undefined),-4,-2,u,29,-5%
COc1cccc(/C=C/C(=O)OCC(=O)Nc2cc(C(F)(F)F)ccc2Cl)c1,6,-5,11%,-14,-7%
COc1ccc(Cl)cc1C(=O)Nc1ccc(S(=O)(=O)N2CCCC2)cc1,3,-32,x,-102*,40%
CN(C(=O)c1ccc(NC(=O)Cc2ccc(NC(=O)C3CCN(C(=O)c4ccccc4)CC3)cc2)cc1)C1CC1,x,x,6.6µM*,-17,u
COc1cccc(N2CCN(c3ccc4nnc(CCC(=O)Nc5ccccc5OC)n4n3)CC2)c1,3,-19,u,-2,u
COc1ccc(CNC(=O)C(C)OC(=O)CCN2C(=O)C3CC=CCC3C2=O)cc1 (centres undefined),x,x,u,-4,u
